Records with an inconclusive call do not appear. The source made the active and inactive calls. Unless noted, calls follow the shape of the dose curve; as a rule, active = well fitted curve in the direction sought with a large enough effect; inconclusive = small, poorly fitted or top-dose-only effect, or another doubt; inactive = no such curve, though single readings can be large; an effect the other way counts as inactive or inconclusive.

A short description of test [1]: qHTS Assay for Identification of Small Molecule Agonists for NFkB Signaling Pathway. (AID 624478).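 Also: compounds tested together with TNF alpha at its EC50 of 10 pM; 0% is about no effect.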 In short, it runs like this:
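Assay medium contained 0.5% FBS and 10 mM HEPES pH 7.3. Compounds were added together with TNF alpha (10 pM final), incubated 5 h at 37 C, and the beta-lactamase signal was measured fluorometrically.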

Test [2] is described as follows: qHTS Assay for Identification of Small Molecule Antagonists for NFkB Signaling Pathway. (AID 624479; calls by dose curve;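 also: pathway stimulated with TNF alpha; % is scaled to controls: 0 for no effect and ±100 for the full control effect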).
Test [3] is described as follows: Cell Proliferation Assay against the HBL1 Cell Line (AID 651646).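 Also: cells exposed to compound for 48 h before reading.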 Conditions: HBL1 DLBCL cells; at 46.1 µM (top of the series) unless noted. In short, it runs like this:
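CellTiter-Glo luminescence after 48 h compound exposure at 37C gives percent activity, with DMSO as 100% and 9.2 uM bortezomib final as 0%. Cells: 500 log-phase HBL1 per well, RPMI plus 5% FBS.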

Test [4] can be described thus: Cell Proliferation Assay against the TMD8 Cell Line (Caspase readout at 16 hrs) (AID 651712).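 Also: 0% = DMSO and 100% = 9.2 µM bortezomib caspase activation.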 In short, it runs like this: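 Caspase-Glo luminescence measured apoptosis after a 16 h, 37 C compound exposure of TMD8 cells (500 cells/well, 5% FBS RPMI). DMSO set 0% and bortezomib at 9.2 uM final set 100% activity.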
Test [5] can be described thus: Cell Proliferation Assay against the TMD8 Cell Line (Caspase readout at 8 hrs) (AID 651713).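 Also: 0% = DMSO and 100% = 9.2 µM bortezomib caspase signal.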 In short, it runs like this:
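Luminescent caspase 3/7 assay; TMD8 cells, 8 h treatment at 37C, 5% CO2. Normalisation: DMSO 0%, 9.2 uM bortezomib 100%.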

Test [6] deals with Tyrosine-protein kinase Yes (Homo sapiens) (UniProt P07947). Kind of test: qHTS for small molecule inhibitors of Yes1 kinase: Primary Screen (AID 686947). Also: nearly all actives have a fitted effect of over 60% in size. Also: potency is read from the fitted curve at half-maximal effect. In short, it runs like this:
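In this qHTS format, inhibition is expressed relative to DMSO controls with enzyme (maximum) and without enzyme (minimum). The 60 min room-temperature reaction uses 0.1 mM ATP, with ADP detected by luminescence.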
For orientation: Quantitative high-throughput screening tests each substance at several concentrations.

The nature of test [7]: qHTS for small molecule inhibitors of Yes1 kinase: Counter Assay (AID 686950).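 Also: no kinase present so only ADP-Glo detection of a fixed ADP amount is tested; luminescence from ADP-Glo reporting ADP in a fixed ATP and ADP mixture; 0% = DMSO wells with ATP plus ADP and -100% = ATP-only wells without ADP.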 In short, it runs like this: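 ADP-Glo luminescence read after a 60 min room-temperature incubation of compound with an ATP/ADP mix (0.08 mM/0.02 mM) and no kinase, following a 20 min compound preincubation. Signal scaled between ATP+ADP (max) and 0.1 mM ATP-only (min) wells; Tris pH 7.5, Mg2+, DTT.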

Test [8] deals with Arylsulfatase A (Homo sapiens) (UniProt P15289). The test is described as follows: qHTS screen for enhancers of Arylsulfatase A (ASA1): LOPAC Validation Assay (AID 720538). The conditions noted are these: outcome: dose series up to 57.5 µM. In short, it runs like this: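 MLD patient fibroblasts (SV40, ASA-I179S), 1536-well; adhere 6 hrs; cpd 48h, 37 degree C, 5% CO2; pNCS 0.5mM final in lysis buffer, 14h RT; stop 1N NaOH final; fluor. Ex525/Em598.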

Test [9] is described as follows: qHTS for compounds that reverse cellular toxicity of Amyloid beta (A-beta) peptide in yeast: LOPAC Validation Assay (AID 720559).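 Also: plate controls were DMSO for no effect and equimolar ferric chloride plus clioquinol rescue for full effect.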 In short, it runs like this:
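Medium dispensed, compounds pinned, A-beta yeast suspension added; plates held at 30 C for 48 hr; absorbance measured at 600 nm to gauge growth; values scaled between DMSO and FeCl3/clioquinol (equimolar) controls.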

Test [10] is described as follows: qHTS for Activators of Parkin Expression: LOPAC Validation Assay (NLuc Reporter) (AID 720572; also: potency is read from the fitted curve at half-maximal effect). In short, it runs like this: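 Compound effects on Parkin promoter activity were measured as NanoLuc luminescence after 24 h at 37 C. The neuronal reporter line also carried FLuc, which was read first. LOPAC compounds were tested at 7 concentrations, with normalization to DMSO (0%) and positive control (100%).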

Tyrosine-protein kinase Yes (Homo sapiens), sequence (P07947 whole entry, looked up): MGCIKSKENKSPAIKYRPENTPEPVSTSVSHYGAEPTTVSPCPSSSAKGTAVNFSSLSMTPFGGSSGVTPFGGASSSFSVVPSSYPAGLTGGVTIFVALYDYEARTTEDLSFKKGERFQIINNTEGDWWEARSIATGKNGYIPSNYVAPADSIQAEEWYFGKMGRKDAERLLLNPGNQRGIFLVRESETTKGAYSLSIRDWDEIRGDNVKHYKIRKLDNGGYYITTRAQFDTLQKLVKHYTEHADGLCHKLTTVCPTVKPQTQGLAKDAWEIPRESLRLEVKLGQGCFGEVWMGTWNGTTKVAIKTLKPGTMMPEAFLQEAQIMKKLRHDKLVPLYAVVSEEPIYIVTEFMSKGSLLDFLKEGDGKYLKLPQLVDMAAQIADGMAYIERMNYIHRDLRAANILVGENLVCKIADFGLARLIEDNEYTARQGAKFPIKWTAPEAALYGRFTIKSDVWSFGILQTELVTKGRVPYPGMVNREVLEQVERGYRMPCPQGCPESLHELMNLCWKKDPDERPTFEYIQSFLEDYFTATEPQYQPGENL
Arylsulfatase A (Homo sapiens), sequence (P15289 whole entry, looked up): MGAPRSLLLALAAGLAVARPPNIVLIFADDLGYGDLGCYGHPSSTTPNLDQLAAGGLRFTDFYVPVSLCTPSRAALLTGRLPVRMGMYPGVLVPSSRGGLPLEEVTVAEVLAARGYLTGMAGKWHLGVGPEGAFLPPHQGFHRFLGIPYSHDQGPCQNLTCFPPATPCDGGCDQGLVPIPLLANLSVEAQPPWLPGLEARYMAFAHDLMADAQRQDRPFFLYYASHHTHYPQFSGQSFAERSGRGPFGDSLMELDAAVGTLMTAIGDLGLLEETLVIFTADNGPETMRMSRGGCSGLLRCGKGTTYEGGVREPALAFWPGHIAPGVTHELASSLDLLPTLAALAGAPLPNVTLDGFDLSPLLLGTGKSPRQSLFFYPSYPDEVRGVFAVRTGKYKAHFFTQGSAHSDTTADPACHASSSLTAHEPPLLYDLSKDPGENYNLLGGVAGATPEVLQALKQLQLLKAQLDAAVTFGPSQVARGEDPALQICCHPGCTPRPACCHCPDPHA

Regarding `O=C(O)[C@@H](c1ccc(OCc2ccc3ccccc3n2)cc1)C1CCCC1`, the molecule was called inactive in test [1] and in test [7]. Moreover, the Potency entry in test [2], in [4], in test [5] and in test [6] was “inactive” throughout. Moreover, the viability, percent of control in test [3] was determined as 92.8%.
As for `Cc1csc(NC(=O)c2sc3nc4c(c(C(F)(F)F)c3c2N)CCC4)n1`, the molecule was called inactive in [1] and in [7]. Besides, the Potency result in [2], in [4], in [5] and in [6] was “inactive” in each case. The viability, percent of control in test [3] was found to be 60.9%.
Turning to `CCC(C)N(C)C(=O)c1cc2ccccc2c(-c2ccccc2Cl)n1` (stereo not given), the result in [1], in test [7], in test [8] and in [9] was inactive. The Potency entry in [2], in test [5] and in test [6] was “inactive” in each case. The viability, percent of control in test [3] came out at 90%. In [10], the Potency was 20.6 µM (active).
As for `CN([C@@H](Cc1ccc(OS(=O)(=O)c2cccc3cnccc23)cc1)C(=O)N1CCN(c2ccccc2)CC1)S(=O)(=O)c1cccc2cnccc12`, the molecule was called inactive in [1] and in test [7]. For the same molecule, the Potency entry in test [2], in [4], in test [5] and in test [6] was “inactive” in each case. The viability, percent of control in test [3] is 106%.
Turning to `CC(C)OC(=O)C1=CN(C(=O)c2ccc(F)c(F)c2)CC(C)(C)c2c1[nH]c1ccccc21`, the molecule was called inactive in test [1] and in test [7]. Further, the Potency result in test [2], in test [4], in test [5] and in [6] was “inactive” each time. Further, in test [3], the viability, percent of control was 100%.
As to `C[C@H](NC(=O)Cc1cc(F)cc(F)c1)C(=O)N[C@@H]1C(=O)N(C)c2ccccc2-c2ccccc21`, the call in test [1] and in test [7] was inactive. Moreover, the Potency result in test [2], in test [4], in [5] and in test [6] was “inactive” in each case. Also, in [3], the viability, percent of control worked out at 87.3%.
Turning to `Cc1cccc(-c2[nH]c(C(C)(C)C)nc2-c2ccc3nccnc3c2)n1`, the result in test [1], in test [7], in [8] and in test [9] was inactive. The Potency entry in test [2], in test [4], in test [5] and in test [10] was “inactive” in each case. Further, the viability, percent of control in [3] was found to be 100%. In addition, the Potency in test [6] is 0.688 µM (active).
For `Nc1nc2ccc(OC(F)(F)F)cc2s1`, the result in test [1], in [7] and in test [9] was inactive. The Potency result in test [2], in [4], in [5], in test [6] and in test [10] was “inactive” throughout. In addition, the viability, percent of control in test [3] came out at 50.6%.
For the molecule `Cc1cc(C=c2sc3nc4ccccc4n3c2=O)c(C)n1-c1ccccc1`, the outcome in test [1] and in [7] was inactive. The Potency result in [2], in test [4], in [5] and in [6] was “inactive” each time. Moreover, in [3], the viability, percent of control is 43.7%.
Regarding `Cc1n[nH]c(C)c1Cc1sc2c(c1C(=O)N1C[C@H](O)CO1)c(=O)n(C)c(=O)n2CC(C)C`, the molecule was called inactive in test [1] and in test [7]. The Potency result in [2], in test [4], in [5] and in [6] was “inactive” throughout. Also, the viability, percent of control in test [3] worked out at 76%.
Take `CC(=O)NC(C)c1ccc(Oc2ccc(OC(C)C)cc2)cc1` (stereo not given): the call in test [1] and in test [7] was inactive. Besides, the Potency entry in test [2], in test [4] and in [5] was “inactive” throughout. Moreover, the viability, percent of control in test [3] turned out to be 62.8%.
Consider `O=C(O)CCc1ccc(NCc2cccc(Oc3ccccc3)c2)cc1`, for which the molecule was classed as inactive in test [1] and in test [7]. Moreover, the Potency result in test [2], in test [4], in [5] and in test [6] was “inactive” in each case. Besides, the viability, percent of control in test [3] is 95.9%.

(Values after PubChem BioAssay (NCATS).)
